Reference: article PMC6212833
The full ranking holds about 2,000 compounds; the median of “B-score” is about -0.0024, and the highest 2% start at about 4. Many of the other results were omitted from the sample, so the highest values are more common in it than they were. Where a SMILES comes first, the peptide text is derived from it. [ ]: non-standard residue; d: D form. dPhe(4-Cl) = N[C@H](Cc1ccc(Cl)cc1)C(=O)O; d2Nal = N[C@H](Cc1ccc2ccccc2c1)C(=O)O; dCit = NC(=O)NCCC[C@@H](N)C(=O)O; d3Pal = N[C@H](Cc1cccnc1)C(=O)O

The compounds below were run on Balamuthia mandrillaris (ATCC PRA-291) trophozoites, axenic culture (assay: primary screen, b score). Conditions: 20 µM.
Procedure: Screening of a clinically approved library of compounds, compiled by the Small Molecule Discovery Center (SMDC) at the UCSF, was completed at 20 µM in 0.2% DMSO. All 2,177 drugs in the library were stored as 10 mM stocks dissolved in 100% DMSO (Sigma-Aldrich) at −20°C. B. mandrillaris amoebae were resuspended in axenic medium and distributed into opaque 384-well plates (Corning) at a density of 3,000 amoebae per well using a BioMek NX liquid handler. Negative-control wells were treated with vehicle only (0.2% DMSO in axenic medium), and positive-control wells simulating total destruction of amoebae were seeded with amoeba lysate generated by 3 consecutive freeze-thaw cycles. Following 72 h of incubation, 30 µl of CellTiter Glo reagent (CTG; Promega) was added to each well. The luminescence was measured with a Promega GloMax-Multi+ plate reader at 2, 4, and 8 h after CTG addition. […] The B-score, representing a plate-based statistical approach for correcting row, column, and edge effects, was also calculated for each compound in the library (75).

Row | Structure (SMILES) | B-score
1 | CC(C)C(=O)Nc1ccc([N+](=O)[O-])c(C(F)(F)F)c1 | 0.258
2 | O=C1CCCC(=O)C1C(=O)c1ccc(C(F)(F)F)cc1[N+](=O)[O-] | 4.46
3 | C[C@H](CCC(=O)O)[C@H]1CCC2C3C(CC[C@@]21C)[C@@]1(C)CC[C@@H](O)C[C@H]1C[C@H]3O (stereo partly shown) | 0.903
4 | CSc1ccc2c(c1)N(CCC1CCCCN1C)c1ccccc1S2 (stereo not shown) | -2.17
5 | CSc1ccc2c(c1)C(N1CCN(C)CC1)Cc1ccccc1S2 (stereo not shown) | 4.72
6 | CCSc1ccc2c(c1)N(CCCN1CCN(C)CC1)c1ccccc1S2 | 0.621
7 | CC(C1=C(CCN(C)C)Cc2ccccc21)c1ccccn1 (stereo not shown) | 0.12
8 | CCC(CC)(CC(=O)Nc1cccc(/C=C/c2nc(C3CCC3)cs2)c1)C(=O)O | -0.153
10 | OC[C@H]1O[C@@H](n2cnc3c2NC=NC[C@H]3O)C[C@@H]1O | -0.0925
11 | Nc1nc(Cl)nc2c1ncn2C1O[C@H](CO)[C@@H](O)[C@@H]1F (stereo partly shown) | 3.21
12 | Nc1nc(Cl)nc2c1ncn2[C@@H]1O[C@H](CO)[C@@H](O)[C@@H]1F | 4.42
13 | Nc1nc(Cl)nc2c1ncn2[C@H]1C[C@H](O)[C@@H](CO)O1 | -1.53
14 | O=C(O)c1ccc(S(=O)(=O)N(Cl)Cl)cc1 | 1.61
15 | Cc1nc2c([nH]1)-c1ccccc1N(C(=O)c1ccc(NC(=O)c3ccccc3-c3ccccc3)cc1)CC2 | 0.432
16 | CC1=C(/C=C/C(C)=C/C=C/C(C)=C/C(=O)O)C(C)(C)CCC1 | -2.29
17 | O=C1Nc2ccc(Cl)cc2C(c2ccccc2Cl)=NC1O (stereo not shown) | 0.787
18 | COc1ccc(C(=O)N2CCCC2=O)cc1 | 3.97
19 | COc1ccc(C(=O)Nc2ccccc2CCC2CCCCN2C)cc1 (stereo not shown) | 1.2
20 | COc1ccc(C(=O)CC(=O)c2ccc(C(C)(C)C)cc2)cc1 | 0.547
21 | CCCCCCCCCC(=O)N[C@@H](Cc1c[nH]c2ccccc12)C(=O)N[C@@H](CC(N)=O)C(=O)N[C@@H](CC(=O)O)C(=O)N[C@@H]1C(=O)NCC(=O)N[C@@H](CCCN)C(=O)N[C@@H](CC(=O)O)C(=O)N[C@H](C)C(=O)N[C@@H](CC(=O)O)C(=O)NCC(=O)N[C@H](CO)C(=O)NC([C@@H](C)CC(=O)O)C(=O)N[C@@H](CC(=O)c2ccccc2N)C(=O)O[C@H]1C (stereo partly shown) | -0.0797
22 | CC[C@]1(O)C[C@H]2CN(CCc3c([nH]c4ccccc34)[C@@](C(=O)OC)(c3cc4c(cc3OC)N(C)[C@H]3[C@@](O)(C(N)=O)[C@H](O)[C@]5(CC)C=CCN6CC[C@]43[C@@H]65)C2)C1 | 0.225
23 | C#C[C@]1(O)CC[C@H]2[C@@H]3CCc4cc(O)ccc4[C@H]3CC[C@@]21C | 1.29
24 | O=C(O)CN(CCN(CC(=O)O)CC(=O)O)CC(=O)O [130802-L4] | 1.65
25 | CCOC(=O)[C@H](CCc1ccccc1)N[C@@H](C)C(=O)N1[C@H](C(=O)O)C[C@@H]2CCC[C@@H]21 | 0.0961
26 | O=C(CCCCCCC(=O)Nc1ccccc1)NO | 6.71

Row | Structure (SMILES) | B-score
27 | O=C(Nc1ccccc1)c1ccccc1O | 2.94
28 | CC(=O)Nc1ccccc1 | 1.19
29 | CO[C@@]1(NC(=O)C(C(=O)O)c2ccc(O)cc2)C(=O)N2C(C(=O)O)=C(CSc3nnnn3C)CO[C@@H]21 (stereo partly shown) | -2.22
30 | Clc1ccccc1C(c1ccccc1)(c1ccccc1)n1ccnc1 | 0.597
31 | CN[C@@H]1C(OC2[C@H](O[C@H]3[C@H](O)[C@@H](O)[C@H](N=C(N)N)[C@@H](O)[C@@H]3N=C(N)N)OC(C)[C@]2(O)CO)OC(CO)C(O)C1O (stereo partly shown) | -0.0786
32 | CN1C[C@H](C(=O)N[C@]2(C)O[C@@]3(O)C4CCCN4C(=O)[C@H](Cc4ccccc4)N3C2=O)C=C2c3cccc4[nH]cc(c34)C[C@H]21 (stereo partly shown) | 0.00794
33 | O=S(=O)(O)CCCS(=O)(=O)O | -0.716
34 | CN1C(=O)CC(C)(c2ccccc2)C1=O (stereo not shown) | -0.587
35 | N=C(N)N/N=C\c1c(Cl)cccc1Cl | 1.73
36 | O=C(O)c1nn(Cc2ccc(Cl)cc2Cl)c2ccccc12 | 4.66
37 | CCn1nc(C(=O)O)c(=O)c2cc3c(cc21)OCO3 | 0.0115
38 | CN(C)CCCOc1nn(Cc2ccccc2)c2ccccc12 [255688-L2] | -0.0539
39 | Nc1nc(N)nc(-c2cc(Cl)ccc2Cl)n1 | -4.01
40 | O=C(N/N=C/c1ccc([N+](=O)[O-])o1)c1ccc(O)cc1 | -0.646
41 | CO[C@H]1/C=C/O[C@@]2(C)Oc3c(C)c(O)c4c(O)c(c(/C=N/N5CCN(C6CCCC6)CC5)c(O)c4c3C2=O)NC(=O)/C(C)=C\C=C\[C@H](C)[C@H](O)[C@@H](C)[C@@H](O)[C@@H](C)[C@H](OC(C)=O)[C@@H]1C | 2.93
42 | CC1=NN(c2ccccc2)C(=O)C1 | -0.154
43 | COc1cccc2c1C(=O)c1c(O)c3c(c(O)c1C2=O)C[C@@](O)(C(C)=O)C[C@@H]3O[C@H]1C[C@H](N)[C@H](O)[C@H](C)O1 | 0.546
44 | COc1cccc2c1C(=O)c1c(O)c3c(c(O)c1C2=O)C[C@@](O)(C(=O)CO)C[C@@H]3OC1C[C@H](N)[C@H](O)[C@H](C)O1 (stereo partly shown) | 0.333
45 | CC(=O)[C@]1(O)Cc2c(O)c3c(c(O)c2[C@@H](O[C@H]2C[C@H](N)[C@H](O)[C@H](C)O2)C1)C(=O)c1ccccc1C3=O | -0.033
46 | CCCCC(=O)OCC(=O)[C@]1(O)Cc2c(O)c3c(c(O)c2[C@@H](O[C@H]2C[C@H](NC(=O)C(F)(F)F)[C@H](O)[C@H](C)O2)C1)C(=O)c1c(OC)cccc1C3=O | -0.809
47 | COc1cccc2c1C(=O)c1c(O)c3c(c(O)c1C2=O)C[C@@](O)(C(=O)CO)C[C@@H]3O[C@H]1C[C@H](N)[C@@H](O)[C@H](C)O1 | 4.02
48 | COc1cccc2c1C(=O)c1c(O)c3c(c(O)c1C2=O)C[C@@](O)(C(=O)CO)C[C@@H]3O[C@H]1C[C@H](N)[C@H](O)[C@H](C)O1 | 9.99
49 | CC(CCc1ccccc1)NC(C)C(O)c1ccc(O)cc1 (stereo not shown) | 1.37
50 | CCn1cc(C(=O)O)c(=O)c2cc(F)c(N3CCN(C)CC3)cc21 [518631-L6] | 0.04
51 | CC(=O)N[C@H](Cc1ccc2ccccc2c1)C(=O)N[C@H](Cc1ccc(Cl)cc1)C(=O)N[C@H](Cc1cccnc1)C(=O)N[C@@H](CO)C(=O)N[C@@H](Cc1ccc(O)cc1)C(=O)N[C@H](CCCNC(N)=O)C(=O)N[C@@H](CC(C)C)C(=O)N[C@@H](CCCN=C(N)N)C(=O)N1CCC[C@H]1C(=O)N[C@H](C)C(N)=O (Ac-[d2Nal][dPhe(4-Cl)][d3Pal]SY[dCit]LRP[dA]-NH2) | -2.68
52 | Cc1c(F)c(N2CCNC(C)C2)cc2c1c(=O)c(C(=O)O)cn2C1CC1 (stereo not shown) | -0.223

Row | Structure (SMILES) | B-score
53 | O=C(O)CCCCCCCC(=O)O | 0.466
54 | CC(CN(C)C)CN1c2ccccc2Sc2ccccc21 (stereo not shown) | 0.0868
55 | CO[C@H]1/C=C/O[C@@]2(C)Oc3c(C)c(O)c4c(O)c(c5c(c4c3C2=O)=NC2(CCN(CC(C)C)CC2)N=5)NC(=O)/C(C)=C\C=C\[C@H](C)[C@H](O)[C@@H](C)[C@@H](O)[C@@H](C)[C@H](OC(C)=O)[C@@H]1C | 1.11
56 | OCCOCCN1CCN(C(c2ccccc2)c2ccc(Cl)cc2)CC1 (stereo not shown) [130849-L5] | 1.53
57 | C=C1CC[C@H](O)C/C1=C/C=C1\CCC[C@]2(C)C([C@H](C)/C=C/[C@H](C)C(C)C)CC[C@@H]12 (stereo partly shown) | 0.264
58 | CCc1cc2c(cc1CC)CC(NC[C@H](O)c1ccc(O)c3nc(O)ccc13)C2 | 1
59 | Nc1ccc(S(=O)(=O)c2ccc(N)cc2)cc1 | -0.0896
60 | Cc1cc(N)c2ccccc2[n+]1CCCCCCCCCC[n+]1c(C)cc(N)c2ccccc21 | 13
61 | Nc1ccn([C@@H]2CS[C@H](CO)O2)c(=O)n1 | 1.59
62 | CN1C(CSCC(F)(F)F)Nc2cc(Cl)c(S(N)(=O)=O)cc2S1(=O)=O (stereo not shown) | 0.321
63 | CCN[C@H]1C[C@H](C)S(=O)(=O)c2sc(S(N)(=O)=O)cc21 | -1.38
64 | CC[C@@]1(O)C(=O)OCc2c1cc1n(c2=O)Cc2cc3c(CN(C)C)c(O)ccc3nc2-1 | 2.13
65 | CCCCCCCCCCCCC[N+](C)(C)Cc1ccccc1 | 3.43
66 | CCCCCCCCCCCCCCCC[n+]1ccccc1 | 7.82
67 | CCCCCCCCCCCCCCCCCCCCCCO | -0.00277
68 | O=S(=O)(OC[C@H]1O[C@@H](O[C@]2(COS(=O)(=O)[O][Al]([OH])[OH])O[C@H](OS(=O)(=O)[O][Al]([OH])[OH])[C@@H](OS(=O)(=O)[O][Al]([OH])[OH])[C@@H]2OS(=O)(=O)[O][Al]([OH])[OH])[C@H](OS(=O)(=O)[O][Al]([OH])[OH])[C@@H](OS(=O)(=O)[O][Al]([OH])[OH])[C@@H]1OS(=O)(=O)[O][Al]([OH])[OH])[O][Al]([OH])[OH] | -0.0184
69 | C/C=C/C/C=C/CCC(=O)[C@H]1O[C@H]1C(N)=O | -0.632
70 | CN(CC(=O)O)C(=N)N | -5.89
71 | CN1C2CCC[C@H]1C[C@H](NC(=O)c1nn(C)c3ccccc13)C2 | -0.598
72 | C[S+](CC[C@H](N)C(=O)O)C[C@H]1O[C@@H](n2cnc3c(N)ncnc32)[C@H](O)[C@@H]1O (stereo partly shown) | 0.856
73 | CC(=O)c1ccc2c(c1)N(CCCN1CCC(CCO)CC1)c1ccccc1S2 | -0.0165
74 | Oc1ccc(Cl)cc1 | 0.00397
75 | CC(C)(C)CC(C)(C)c1ccc(O)c(Cc2ccc(Cl)cc2Cl)c1 | 2.02
76 | Oc1ccc(Cl)cc1Cc1cc(Cl)ccc1O | 5.34
